This is an account of results in PubChem BioAssay (NCI).

The panel holds about 83,000 compounds, 20% with a hit somewhere; the sample as a whole holds those more often.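 Treatment: one concentration, 48 hours, 96-well format. Scoring: percent growth, with anything below 10 considered active.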 Unmarked numbers belong to inactive results. Active and inactive are the calls of the source.

Some test systems named below: HCT-15 colon; HT29 colon; SNB-75 CNS; SNB-19 CNS; U251 CNS; PC-3 prostate; SK-MEL-5 melanoma; UACC-62 melanoma; LOX IMVI melanoma; SK-MEL-28 melanoma; EKVX NSCLC; SN12C renal; UO-31 renal; TK-10 renal; ACHN renal; A498 renal; CCRF-CEM leukemia; MOLT-4 leukemia; SK-MEL-2 melanoma; CAKI-1 renal.
Holding throughout (test): NCI-60 one-dose screen, 48 h (100 = growth as untreated, 0 = no growth, -100 = all killed)
Holding throughout (settings): 10 µM unless noted

Turning to `CN1C(=O)C(C2=NN(C=O)C(c3ccc(F)cc3)C2)C(=O)N(C)C1=O` (stereo not given), the growth was 101% with HCT-15 colon; 91.7% in the assay on HT29 colon; 93.5% in the assay with SNB-75 CNS; 92.4% in the assay on SNB-19 CNS; 92.3% in the assay on U251 CNS; 78.7% in the assay with PC-3 prostate. Further, the growth in the assay with SK-MEL-5 melanoma is 102%; in the assay with UACC-62 melanoma, 100%; with LOX IMVI melanoma, 90.4%; in the assay on SK-MEL-28 melanoma, 111%; in the assay with EKVX NSCLC, 101%; in the assay with SN12C renal, 97.3%. Also, the growth is 96.6% in the assay with UO-31 renal; 99.1% in the assay on TK-10 renal; 107% in the assay with ACHN renal; 96.7% in the assay on A498 renal; 77.4% in the assay on CCRF-CEM leukemia; 93.8% with MOLT-4 leukemia.

Regarding `O=CN1N=C(c2ccc(Cl)cc2)CC1c1cccc(Nc2ccnc3cc(Cl)ccc23)c1` (stereo not given), the growth is 16.9% in the assay with HCT-15 colon; 3.98% (active) in the assay with HT29 colon; 1.24% (active) in the assay with SNB-75 CNS; 43.3% with SNB-19 CNS; 13% in the assay with U251 CNS; 12.8% in the assay on PC-3 prostate. Also, the growth in the assay with SK-MEL-5 melanoma was -63.2% (active); in the assay on UACC-62 melanoma, 30.3%; in the assay with LOX IMVI melanoma, 11.3%; with SK-MEL-28 melanoma, 39.3%; in the assay on EKVX NSCLC it was 30.3%; in the assay with SN12C renal, 34.5%. The growth is 19.5% in the assay on UO-31 renal; 23% with TK-10 renal; 31.5% in the assay with ACHN renal; 9.76% (active) with A498 renal; 13.6% in the assay on CCRF-CEM leukemia; 4.5% (active) in the assay on MOLT-4 leukemia.

As for `COc1ccc(Oc2ccccc2NC(=O)CNC(=O)c2cccc3ccccc23)cc1`, the growth with HCT-15 colon is 17.2% [5 µM]; with HT29 colon, 2.75% [5 µM] (active); with SNB-75 CNS, 41.6% [5 µM]; in the assay on SNB-19 CNS it was 51.4% [5 µM]; in the assay on U251 CNS it was 16.9% [5 µM]; in the assay with PC-3 prostate it was 21.5% [5 µM]. Besides, the growth with SK-MEL-5 melanoma was 10.3% [5 µM]; with UACC-62 melanoma, 37.5% [5 µM]; with LOX IMVI melanoma it was 22.3% [5 µM]; with SK-MEL-28 melanoma, 60.6% [5 µM]; with EKVX NSCLC, 46.3% [5 µM]; in the assay with SN12C renal, 46.7% [5 µM]. In addition, the growth in the assay with UO-31 renal is 42.4% [5 µM]; in the assay on TK-10 renal, 47.6% [5 µM]; with ACHN renal, 40.3% [5 µM]; with A498 renal, 7% [5 µM] (active); in the assay with CCRF-CEM leukemia, 15.5% [5 µM]; with MOLT-4 leukemia, 17.1% [5 µM].

Consider `O=C(CNC(=O)c1cccc2ccccc12)Nc1ccccc1Cc1ccccc1`, for which the growth in the assay with HCT-15 colon is 28% [5 µM]; in the assay with HT29 colon, 4.74% [5 µM] (active); with SNB-75 CNS, 32% [5 µM]; in the assay with SNB-19 CNS it was 54.3% [5 µM]; in the assay on U251 CNS, 24.3% [5 µM]; in the assay with PC-3 prostate, 31.6% [5 µM]. Besides, the growth with SK-MEL-5 melanoma is 34.4% [5 µM]; in the assay with UACC-62 melanoma, 51.3% [5 µM]; in the assay on LOX IMVI melanoma, 38.2% [5 µM]; in the assay on SK-MEL-28 melanoma it was 61% [5 µM]; in the assay on EKVX NSCLC it was 54.9% [5 µM]; in the assay with SN12C renal, 56.3% [5 µM]. Moreover, the growth in the assay on UO-31 renal is 60.7% [5 µM]; in the assay with TK-10 renal it was 49.6% [5 µM]; with ACHN renal it was 56.9% [5 µM]; in the assay on A498 renal, 38.2% [5 µM]; with CCRF-CEM leukemia, 20.4% [5 µM]; with MOLT-4 leukemia it was 19.2% [5 µM].

`Cc1n(Cc2ccc3ccccc3c2)cc[n+]1Cc1ccc2ccccc2c1`: the growth in the assay with HCT-15 colon was 85.3%; with HT29 colon it was 1.25% (active); in the assay with SNB-75 CNS, 1.07% (active); in the assay with SNB-19 CNS, 2.02% (active); in the assay with U251 CNS it was 8.17% (active); with PC-3 prostate it was 14.1%. Further, the growth was -92% (active) in the assay on SK-MEL-5 melanoma; -40.3% (active) in the assay on UACC-62 melanoma; -75% (active) with LOX IMVI melanoma; -11.6% (active) in the assay on SK-MEL-28 melanoma; 47% with EKVX NSCLC; 2.52% (active) in the assay with SN12C renal. In addition, the growth in the assay on UO-31 renal is 81.5%; with TK-10 renal, 23.5%; with ACHN renal it was 80.1%; in the assay with A498 renal, 31.2%; in the assay with CCRF-CEM leukemia it was 24.1%; in the assay with MOLT-4 leukemia, 11.3%.

For `CS(=O)(=O)N1CCN(Cc2cc3nc(-c4cccc5[nH]ncc45)nc(N4CCOCC4)c3s2)CC1` (tested in a mixture with another compound), the growth with HCT-15 colon was 14.2%; in the assay with HT29 colon, 9.57% (active); in the assay on SNB-75 CNS, -3.36% (active); with SNB-19 CNS, 28%; in the assay on U251 CNS it was 30.5%; with PC-3 prostate, 6.61% (active). For the same compound, the growth is -0.161% (active) in the assay with SK-MEL-5 melanoma; -13.5% (active) in the assay with UACC-62 melanoma; 10.6% with SK-MEL-28 melanoma; 33.4% with SK-MEL-2 melanoma; 16.7% with EKVX NSCLC; 17% with SN12C renal. Besides, the growth in the assay on UO-31 renal is -12.9% (active); in the assay with TK-10 renal it was 20.5%; in the assay with ACHN renal, 12.2%; in the assay with CAKI-1 renal, -1.96% (active); in the assay with A498 renal it was -62.1% (active); in the assay on CCRF-CEM leukemia, 20.9%. Moreover, in the assay with MOLT-4 leukemia, the growth was 8.77% (active).

Regarding `CCCc1n(Cc2ccc3ccccc3c2)cc[n+]1Cc1ccc2ccccc2c1`, the growth was 53.8% in the assay on HCT-15 colon; -22.5% (active) in the assay with HT29 colon; -13.9% (active) in the assay with SNB-75 CNS; -7.08% (active) with SNB-19 CNS; 0.776% (active) in the assay with U251 CNS; -2.89% (active) in the assay on PC-3 prostate. In addition, the growth is -98.1% (active) with SK-MEL-5 melanoma; -67.2% (active) in the assay on UACC-62 melanoma; -84.3% (active) in the assay with LOX IMVI melanoma; -40.3% (active) with SK-MEL-28 melanoma; 21.1% in the assay on EKVX NSCLC; -3.87% (active) in the assay with SN12C renal. The growth with UO-31 renal was 34.8%; in the assay with TK-10 renal, -8.58% (active); with ACHN renal it was 42.3%; with A498 renal, -3.35% (active); in the assay with CCRF-CEM leukemia, 11.8%; in the assay on MOLT-4 leukemia, -5.48% (active).

For `COc1cc(C2CC(C3C(=O)N(C)C(=O)N(C)C3=O)=NN2c2cc(Cl)cc(Cl)c2)cc(OC)c1OC` (stereo not given), the growth with HCT-15 colon is 98.2%; in the assay on HT29 colon, 91.6%; in the assay with SNB-75 CNS, 100%; in the assay with SNB-19 CNS, 91.7%; in the assay on U251 CNS it was 92.5%; in the assay with PC-3 prostate, 74.3%. Further, the growth was 91.3% with SK-MEL-5 melanoma; 75.6% in the assay with UACC-62 melanoma; 99% in the assay with LOX IMVI melanoma; 101% with SK-MEL-28 melanoma; 93.8% in the assay with EKVX NSCLC; 93.6% with SN12C renal. The growth in the assay with UO-31 renal is 83.2%; in the assay with TK-10 renal, 94.1%; with ACHN renal, 96.3%; in the assay on A498 renal, 88.5%; in the assay on CCRF-CEM leukemia, 88.3%; in the assay with MOLT-4 leukemia, 88.9%.
